The supplement of paper PMC13094657
Structures can show the parent of a compound that is named as a salt. ± gives the standard deviation of the averaged measurements.

How the values were obtained:
MDA-MB-231 [1] = experiment: cell viability relative to vehicle unstimulated control (fraction); higher = more viable cells; conditions: pre-treatment time: 18 h then 24 h IFNg/TNF
MDA-MB-231 [2] = experiment: kynurenine production, fold change vs DMSO IFNg/TNF control; higher = more kynurenine produced (less inhibition); conditions: pre-treatment time: 18 h then 24 h IFNg/TNF
In short: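 MDA-MB-231 cells (7 × 10^4/well, 96-well plates, seeded 24 h earlier) were pre-treated 18 h with each natural product in 0.1% DMSO, then stimulated 24 h with IFNγ (1 U/ml) and TNF (6.25 ng/ml) at 37°C. Supernatant kynurenine was read at 492 nm after trichloroacetic acid and p-dimethylaminobenzaldehyde treatment, against 0–100 μM standards. Kynurenine production is the fold change over cytokine-stimulated vehicle wells on the same plate, averaged over duplicate plates in the first screening round.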
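For cell viability relative to vehicle unstimulated control in this document: viability of the cells left after supernatant collection, read with Deep Blue dye added for 4 h, as absorbance at 570 nm minus 600 nm.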

Compound	cell viability (MDA-MB-231 [1])	kynurenine production (MDA-MB-231 [2])
CC1(C)C[C@@H](O)[C@]2(C)CC[C@]3(C)C(=CC[C@@H]4[C@@]5(C)CC[C@H](O)[C@](C)(CO)[C@@H]5CC[C@]43C)[C@@H]2C1 [Soyasapogenol B] (compound dose: 10 uM)	1.02 ± 0.018	0.744 ± 0.025
C/C=C(/C)C(=O)O[C@H]1C(C)=C[C@]23C(=O)[C@@H](C=C(CO)[C@@H](O)[C@]12O)[C@H]1[C@@H](C[C@H]3C)C1(C)C [Ingenol 3-Angelate] (compound dose: 10 uM)	0.958 ± 0.11	0.979 ± 0.16
COc1ccc([C@H]2OC[C@H]3[C@@H]2CO[C@H]3c2ccc(O[C@@H]3O[C@H](CO)[C@@H](O)[C@H](O)[C@H]3O)c(OC)c2)cc1OC [Phillyrin] (compound dose: 10 uM)	0.978 ± 0.024	0.866 ± 0.16
COc1ccc2c3c1O[C@H]1C[C@@H](O)C=C[C@@]31CCN(C)C2 [Galantamine hydrobromide] (compound dose: 10 uM)	1.04	0.792 ± 0.067
C=C1C(=O)[C@]23[C@H](O)[C@H]1CC[C@H]2[C@@]12CO[C@]3(O)[C@@H](O)[C@@H]1C(C)(C)CC[C@@H]2O [Oridonin] (compound dose: 10 uM)	0.917 ± 0.017	0.73 ± 0.054
C[C@@H]1CC[C@]2(C(=O)O)CC[C@]3(C)C(=CCC4[C@@]5(C)CC[C@H](O[C@@H]6OC[C@H](O)[C@H](O)[C@H]6O)C(C)(C)C5CC[C@]43C)[C@@H]2[C@]1(C)O (stereo partly specified) [Ziyuglycoside II] (compound dose: 10 uM)	0.934 ± 0.014	0.646 ± 0.0077
CC(C)=CCC[C@@H](C)CC=O [(R)-(+)-Citronellal] (compound dose: 10 uM)	1.07 ± 0.035	1.44 ± 0.056
CC1(C)[C@@H](O[C@H]2O[C@H](C(=O)O)[C@@H](O)[C@H](O)[C@H]2O[C@@H]2O[C@H](C(=O)O)[C@@H](O)[C@H](O)[C@H]2O)CC[C@]2(C)[C@H]3C(=O)C=C4[C@@H]5C[C@@](C)(C(=O)O)CC[C@]5(C)CC[C@@]4(C)[C@]3(C)CC[C@@H]12 [Dipotassium glycyrrhizinate] (compound dose: 10 uM)	0.924 ± 0.031	0.808 ± 0.21
